# Assay results published in the supplement of paper PMC12494721.
# Structures can show the parent of a compound that is named as a salt.
# Key:
# Conditions in all cases: incubation time: 27 h, anaerobic, 37 °C;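 for the amine columns active = adjusted P below 0.05 in both replicates with a change the same way and a mean fold change under 0.8 or over 1.25; inactive = the rest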
# [1] = tested on: Clostridium sporogenes DSM 1664; assay: growth (OD595) fold change vs plate DMSO controls (fold change (ratio)); higher = more growth
# Method in brief: (§1)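 The 96-well mGAM cultures had been kept anaerobic for 27 h at 37 °C before being shaken and read at 595 nm. Blank subtraction, compound background correction with 20 µM compound solutions in water, and a calibration factor of 5 turned the readings into OD. Growth is given as the fold change versus the median of plate DMSO controls. Fold changes above 1.5 were set to NA, and the values are means of 2 biological replicates.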
# Escherichia coli IAI1 [2] = assay: as above
# Method in brief: as §1
# [3] = tested on: Klebsiella aerogenes DSM 30053; assay: as above
# Method in brief: as §1
# [4] = tested on: Ruminococcus gnavus DSM 108212; assay: as above
# Method in brief: as §1
# [5] = tested on: Klebsiella aerogenes DSM 30053; assay: fold change of Histamine concentration vs plate DMSO controls (fold change (ratio)); higher = more amine produced, active = hit call of the paper (significant change in both replicates, either direction)
# Method in brief: (§2)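 Amine values are fold changes relative to DMSO-only wells on the same plate. They derive from 27 h, 37 °C anaerobic mGAM cultures of four gut bacterial strains in 80 µL wells, dosed at 20 µM final, or 50 µM final for sweeteners. Extraction of the whole culture, LC–triple-quadrupole MS in dynamic MRM mode, external calibration curves and within-batch drift correction were used, with 2 biological replicates averaged.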
# [6] = tested on: Clostridium sporogenes DSM 1664; assay: fold change of Tryptamine concentration vs plate DMSO controls (fold change (ratio)); higher = more amine produced, active = hit call of the paper (significant change in both replicates, either direction)
# Method in brief: as §2
# [7] = tested on: Ruminococcus gnavus DSM 108212; assay: as above
# Method in brief: as §2
# Escherichia coli IAI1 [8] = assay: fold change of Putrescine concentration vs plate DMSO controls (fold change (ratio)); higher = more amine produced, active = hit call of the paper (significant change in both replicates, either direction)
# Method in brief: as §2
# [9] = tested on: Klebsiella aerogenes DSM 30053; assay: as above
# Method in brief: as §2
# Escherichia coli IAI1 [10] = assay: fold change of Cadaverine concentration vs plate DMSO controls (fold change (ratio)); higher = more amine produced, active = hit call of the paper (significant change in both replicates, either direction)
# Method in brief: as §2
# [11] = tested on: Klebsiella aerogenes DSM 30053; assay: as above
# Method in brief: as §2
# [12] = tested on: Ruminococcus gnavus DSM 108212; assay: fold change of 2-Phenylethylamine concentration vs plate DMSO controls (fold change (ratio)); higher = more amine produced, active = hit call of the paper (significant change in both replicates, either direction)
# Method in brief: as §2
Structure (SMILES),growth [1],growth (Escherichia coli IAI1 [2]),growth [3],growth [4],fold change of Histamine concentration [5],fold change of Tryptamine concentration [6],fold change of Tryptamine concentration [7],fold change of Putrescine concentration (Escherichia coli IAI1 [8]),fold change of Putrescine concentration [9],fold change of Cadaverine concentration (Escherichia coli IAI1 [10]),fold change of Cadaverine concentration [11],fold change of 2-Phenylethylamine concentration [12]
C[C@]12CCC(=O)C=C1CC[C@@H]1[C@@H]2[C@@H](O)C[C@@]2(C)[C@H]1CC[C@]2(O)C(=O)CO [Hydrocortisone] (20 µM),0.958,1.03,0.985,1.03,1.04 (inactive),1.06 (inactive),1.01 (inactive),1.04 (inactive),1 (inactive),1.03 (inactive),1 (inactive),0.975 (inactive)
CNC(=O)c1c(I)c(C(=O)NCC(=O)Nc2c(I)c(C(=O)O)c(I)c(C(=O)NCCO)c2I)c(I)c(N(C)C(C)=O)c1I [Ioxaglic acid] (20 µM),1.16,1.08,1.09,1.02,1.01 (inactive),0.978 (inactive),1.01 (inactive),1.05 (inactive),1.06 (inactive),1 (inactive),1.04 (inactive),0.982 (inactive)
CCCCC1(COC(=O)CCC(=O)O)C(=O)N(c2ccccc2)N(c2ccccc2)C1=O [Suxibuzone] (20 µM),0.913,1.04,1.06,1.12,0.877 (inactive),1.07 (inactive),0.929 (inactive),0.993 (inactive),0.987 (inactive),0.957 (inactive),1 (inactive),0.906 (inactive)
CCN(CCO)CCCC(C)Nc1ccnc2cc(Cl)ccc12 (stereo not drawn) [Hydroxychloroquine sulfate] (20 µM),1.08,0.955,0.95,0.855,1.09 (inactive),0.967 (inactive),0.991 (inactive),0.915 (inactive),1.04 (inactive),0.999 (inactive),0.982 (inactive),1.02 (inactive)
COC(=O)Nc1nc2cc(C(=O)c3ccccc3)ccc2[nH]1 [Mebendazole] (20 µM),1.04,1,1.11,0.629,0.962 (inactive),0.982 (inactive),1.01 (inactive),1.03 (inactive),0.987 (inactive),0.998 (inactive),1 (inactive),1.03 (inactive)
CCN(CC)CCOC(=O)c1ccc(N)cc1 [Procaine hydrochloride] (20 µM),0.834,1.24,1.08,1.23,0.974 (inactive),1.04 (inactive),1.04 (inactive),1.16 (inactive),1.03 (inactive),0.979 (inactive),1.01 (inactive),0.992 (inactive)
Nc1ccn([C@@H]2O[C@H](CO)[C@@H](O)[C@@H]2O)c(=O)n1 [Cytarabine] (20 µM),0.956,1.03,1.03,0.571,0.975 (inactive),0.967 (inactive),0.63 (active),0.953 (inactive),1.02 (inactive),1.32 (active),1.01 (inactive),0.69 (active)
CS(=O)(=O)c1ccc([C@@H](O)[C@@H](CF)NC(=O)C(Cl)Cl)cc1 [Florfenicol] (20 µM),0,0.0375,0.0697,0.306,0.0871 (active),0.0346 (active),0.122 (active),0.217 (active),0.459 (inactive),0.177 (active),0.508 (inactive),0.143 (active)
O=c1n(CCCN2CCN(c3cccc(Cl)c3)CC2)nc2ccccn12 [Trazodone hydrochloride] (20 µM),1.09,0.982,0.987,1.06,1.03 (inactive),0.988 (inactive),0.809 (inactive),1.01 (inactive),0.997 (inactive),0.982 (inactive),0.99 (inactive),0.799 (inactive)
Cc1ccc(N(CC2=NCCN2)c2cccc(O)c2)cc1 [Phentolamine hydrochloride] (20 µM),1.07,1,0.871,0.765,0.97 (inactive),1.03 (inactive),1 (inactive),1.05 (inactive),0.981 (inactive),0.652 (active),0.993 (inactive),1.01 (inactive)
C[C@H](CC[C@@H](O[C@@H]1O[C@H](CO[C@@H]2O[C@H](CO)[C@@H](O)[C@H](O)[C@H]2O)[C@@H](O)[C@H](O)[C@H]1O[C@@H]1O[C@H](CO)[C@@H](O)[C@H](O)[C@H]1O)C(C)(C)O)[C@H]1CC[C@@]2(C)[C@@H]3CC=C4[C@@H](CC[C@H](O[C@@H]5O[C@H](CO[C@@H]6O[C@H](CO)[C@@H](O)[C@H](O)[C@H]6O)[C@@H](O)[C@H](O)[C@H]5O)C4(C)C)[C@]3(C)[C@H](O)C[C@]12C [Mogroside V] (50 µM),0.958,0.906,1,1.22,1.03 (inactive),1.12 (inactive),0.979 (inactive),0.939 (inactive),1 (inactive),1.11 (inactive),1.02 (inactive),0.964 (inactive)
Cc1ccc2c([nH]c(=O)c3c(=O)cc(C(=O)OCCC(C)C)oc32)c1C [Repirinast] (20 µM),1.15,1.03,0.997,1.08,1.03 (inactive),1.08 (inactive),0.977 (inactive),1.01 (inactive),1 (inactive),1.03 (inactive),0.998 (inactive),0.964 (inactive)
CC(=O)Oc1ccc(C(c2ccc(OC(C)=O)cc2)c2ccccn2)cc1 [Bisacodyl] (20 µM),0.976,0.978,0.993,0.731,1.06 (inactive),0.942 (inactive),0.988 (inactive),0.967 (inactive),1.02 (inactive),1 (inactive),0.998 (inactive),0.954 (inactive)
CCCCNC(=O)NS(=O)(=O)c1ccc(C)cc1 [Tolbutamide] (20 µM),0.926,0.985,0.957,0.746,1.04 (inactive),1.02 (inactive),1.01 (inactive),0.978 (inactive),0.988 (inactive),1 (inactive),1 (inactive),1.04 (inactive)
"CCN(CC)CCOc1ccc(C(=C(Cl)c2ccccc2)c2ccccc2)cc1 [(Z,E) Clomiphene citrate] (20 µM)",1.06,1,1.02,1.01,0.973 (inactive),1.05 (inactive),0.655 (active),0.961 (inactive),0.981 (inactive),0.955 (inactive),1.01 (inactive),0.804 (inactive)
OC(CCN1CCCCC1)(c1ccccc1)c1ccccc1 [Pridinol methanesulfonate salt] (20 µM),1.18,0.97,0.996,1.02,1.05 (inactive),1.03 (inactive),1.05 (inactive),1.21 (inactive),0.996 (inactive),0.368 (active),0.997 (inactive),1.04 (inactive)
CC1(C)S[C@@H]2[C@H](NC(=O)[C@H](C(=O)O)c3ccsc3)C(=O)N2[C@H]1C(=O)O [Ticarcillin sodium] (20 µM),0,1.22,1.02,0,1.04 (inactive),0.0277 (active),0.0454 (active),1.21 (inactive),1.02 (inactive),1.44 (active),0.996 (inactive),0.0536 (active)
COC(=O)C1=C(C)NC(C)=C(C(=O)OCCN(C)Cc2ccccc2)C1c1cccc([N+](=O)[O-])c1 (stereo not drawn) [Nicardipine hydrochloride] (20 µM),1.11,0.934,1.01,1.18,0.982 (inactive),0.981 (inactive),0.915 (inactive),1.04 (inactive),0.999 (inactive),0.995 (inactive),0.99 (inactive),0.858 (inactive)
O=S(=O)(O)NC1CCCCC1 [Cyclamic acid] (50 µM),1.16,0.998,0.991,0.998,1.01 (inactive),1.03 (inactive),1.01 (inactive),1.03 (inactive),1.01 (inactive),0.989 (inactive),0.991 (inactive),1.02 (inactive)
NC1CCN(c2c(F)cc3c(=O)c(C(=O)O)cn(C4CC4)c3c2Cl)C1 (stereo not drawn) [Clinafloxacin] (20 µM),0.00892,0.0142,0.102,0.356,0.118 (active),0.0514 (active),0.337 (active),0.703 (inactive),0.647 (active),0.233 (active),0.942 (inactive),0.36 (active)
O=C(O[C@@H]1C[C@@H]2C[C@H]3C[C@H](C1)N2CC3=O)c1c[nH]c2ccccc12 [Dolasetron mesilate] (20 µM),0.968,0.994,0.986,1.07,0.981 (inactive),1 (inactive),1.02 (inactive),0.942 (inactive),0.991 (inactive),0.979 (inactive),0.989 (inactive),1.04 (inactive)
COc1cc(Nc2c(C#N)cnc3cc(OCCCN4CCN(C)CC4)c(OC)cc23)c(Cl)cc1Cl [Bosutinib] (20 µM),0.991,0.99,1.05,1.16,0.973 (inactive),0.96 (inactive),0.942 (inactive),1.02 (inactive),1 (inactive),1.02 (inactive),1.01 (inactive),0.989 (inactive)
O=P(O)(O)C(O)(Cn1ccnc1)P(=O)(O)O [Zoledronic acid hydrate] (20 µM),1.08,0.974,0.978,1,1.08 (inactive),0.973 (inactive),0.629 (inactive),0.987 (inactive),1.02 (inactive),1.05 (inactive),1 (inactive),0.627 (inactive)
COC(=O)C1=C(C)NC(C)=C(C(=O)O[C@H]2CCN(Cc3ccccc3)C2)[C@H]1c1cccc([N+](=O)[O-])c1 [Barnidipine Hydrochloride] (20 µM),0.993,1.08,0.991,1.06,1.01 (inactive),0.969 (inactive),0.992 (inactive),0.989 (inactive),0.999 (inactive),1.02 (inactive),1.01 (inactive),0.944 (inactive)
